Data reported in PubChem BioAssay AID624483 (NMMLSC, 2012).
About 11,000 (3.1%) of roughly 360,000 compounds were called active. Another 2% or so got no clear call; they are omitted. The sample as a whole holds a higher share of actives than the screen did. Values without a mark were called inactive. Rule as the data show it: active = fluorescence intensity above about 16000; inconclusive = no clear call, values can overlap the other calls; inactive = below that.

Assay: counter-screen for toxin protease inhibitors: compound fluorescence, primary screen, artefact control for toxin protease inhibitor project, biochemical, multiplex microsphere, HTS (AID 624483)
Conditions: compound autofluorescence counterscreen, microsphere flow cytometry; active compounds read high

Row | SMILES | fluorescence intensity
1 | Cc1ccc(S(=O)(=O)N2CCN(C(=O)Cc3sc(C)nc3-c3ccc(F)cc3)CC2)c(C)c1 | 5210
2 | Brc1ccc(-c2noc(-c3ccccc3)n2)o1 | 4610
3 | Nc1[nH]c(C(=O)c2ccccc2)c(-c2ccncc2)c1C(=O)NCc1cccc2ccccc12 | 5030
4 | O=C(O)CCn1c(Cc2ccccc2)nc2ccccc21 | 4070
5 | CCSc1nc(=S)n(CC)c(C)c1C(C)=O | 19400 (active)
6 | COc1ccc(-c2csc(Nc3cccc(C)n3)n2)cc1OC | 3770
7 | CC(C)Cn1cc(-c2cncc3nccn23)cn1 | 4100
8 | CCCN1Cc2cccc(C(=O)NCc3ccccc3)c2C1=O | 16800 (active)
9 | C=CCn1c(CC(=O)Nc2cccc(OC)c2)nnc1SCC(=O)NC1CCCCC1 | 21000 (active)
10 | CCc1nc2ccc(C(=O)Nc3cc(-c4ccccc4)ccc3OC)cn2c1N(CC)CC(=O)N(C)C | 3600
11 | S=C(NCCCc1cnc[nH]1)NCCCN(Cc1ccc(Cl)c(Cl)c1)c1ccc(Br)cn1 | 3910
12 | Cc1ccc(C(=O)Nc2ncccc2C)cc1S(=O)(=O)N1CCOCC1 | 5280
13 | COc1ccc(S(=O)(=O)N2CCCC(C(=O)Nc3ccc(NC(=O)c4ccccn4)cc3)C2)cc1 (stereo not drawn) | 22100 (active)
14 | COC(CNC(=O)c1ccc2c(c1)ncn2-c1cc(C)cc(C)c1)OC | 3480
15 | COc1ccccc1NC(=O)C1=C(C)Nc2ncnn2C1c1ccc(C)o1 (stereo not drawn) | 2690
16 | O=C(c1ccc(CN2CCOCC2)cc1)N1CCN(c2ccccc2F)CC1 | 3620
17 | Oc1ccc(Cl)cc1/C=N/c1nc2ccccc2[nH]1 | 22500 (active)
18 | CNc1cncc(-c2ccc(NS(C)(=O)=O)cc2)n1 | 3500
19 | CC(C)(C)S(=O)N1Cc2cc(C(=O)NCCCN3CCOCC3)nc(-c3cccc(-c4cc5ccccc5o4)c3)c2[C@H]1CCO (stereo partly drawn) | 4620
20 | Cc1ccc(C(O)c2ncc(-c3ccccc3F)[nH]2)cc1F (stereo not drawn) | 3620
21 | O=C1NC[C@H](Cc2ccc(O)cc2)N(C[C@H]2CCCN2C[C@H](Cc2ccccc2)N2C[C@H](Cc3ccccc3)N(CCc3ccccc3)C(=O)C2=O)C1=O | 5960
22 | COCCOCCn1cnc2ccccc21 | 9770
23 | CC1(C(=O)NCc2ccc3c(c2)OCO3)CCN1C(=O)Cc1cccc2ccccc12 (stereo not drawn) | 2930
24 | CCOc1ccc(S(=O)(=O)Nc2nc3cc(OC)ccc3s2)cc1 | 20400 (active)
25 | CCOc1ccc(N=Cc2c(O)n(-c3cccc(C)n3)c(=O)c3ccccc23)cc1 | 20300 (active)

Row | SMILES | fluorescence intensity
26 | O=C(O)C1CCCCC1C(=O)Nc1ccc(Cl)cc1 (stereo not drawn) | 25300 (active)
27 | Cc1ccc(COc2ccc(/C=N/NC(=O)CN3CCCCC3)cc2)cc1 | 3530
28 | Cc1ccc(C)c(NS(=O)(=O)c2cc(Br)cnc2N)c1 | 2420
29 | COC(=O)c1cc(OC)c(OC)cc1NC(=O)CSc1ccc(C)cc1 | 25800 (active)
30 | O=C(NCCc1ccccn1)c1ccc(COc2ccccc2)o1 | 19400 (active)
31 | CCOC(=O)Cc1ncccc1C(=O)Nc1ccc(OC)cc1 | 3720
32 | CC(Oc1ccc2c(-c3ccccc3)cc(=O)oc2c1)C(=O)NC(Cc1c[nH]c2ccccc12)C(=O)O (stereo not drawn) | 3610
33 | CC(=O)NCC(=O)N1CCC(n2nccc2NC(=O)CCCc2ccccc2)CC1 | 6400
34 | CC(C)(C)C(=O)c1c(N)[nH]c(C(=O)c2ccccc2)c1-c1ccc(F)cc1 | 4830
35 | COc1ccc(NC(=O)NCc2ccc3c(c2)OCO3)c(OC)c1 | 5960
36 | CCOCC(=O)NCc1ccc2c(c1)cc(C)n2C | 4110
37 | CCOC(=O)[C@]12CCC=C1N(Cc1cccc3ccccc13)C(=O)[C@H](CC(=O)NCc1cccc(C(F)(F)F)c1)C2 | 4120
38 | CCN(C(=O)COc1cccnc1[N+](=O)[O-])C1CCS(=O)(=O)C1 (stereo not drawn) | 2480
39 | CCc1ccc(Nc2n[n+](-c3ccccc3)c(-c3cccc(Cl)c3Cl)s2)cc1 | 4300
40 | CN(C)CCN(Cc1ccccc1)S(=O)(=O)c1csc(C(N)=O)c1 | 5470
41 | COc1ccc(/C=N/Nc2ncnc3sc4c(c23)CCCC4)cc1O | 1980
42 | O=C(Nc1ccccc1)c1ccc2nsnc2c1 | 16300 (active)
43 | Cc1ccc(-n2c(Cc3cccs3)nnc2SCC(=O)OC(C)C)cc1 | 23800 (active)
44 | COc1ccc(-c2cc3nc(NCCOc4ccccc4)ccn3n2)cc1 | 4480
45 | Cc1nc(C(F)(F)F)ccc1C(=O)N1CCC1(C)C(=O)NS(=O)(=O)c1ccccc1 (stereo not drawn) | 2950
46 | CCOC(=O)c1ccc(NC(=O)CSc2nnc(COc3ccccc3OC)n2C)cc1 | 23600 (active)
47 | CC1(Oc2cccc(F)c2)CCN(Cc2ccccc2OC(F)F)C1 (stereo not drawn) | 4130
48 | CCOC(=O)c1ccc2c(c1)nc(SCC(=O)NC(C)C)n2CC | 19400 (active)
49 | COc1ccc(OC)c(C(=O)c2ccc(C(=O)O)cc2)c1 | 16800 (active)
50 | O=C(CSc1nnc(-c2ccccn2)n1-c1ccccc1)Nc1ccc2c(c1)OCO2 | 2680

Row | SMILES | fluorescence intensity
51 | CCn1c(CNC(=O)c2cc(OC)c(OC)c(OC)c2)cc2cc(C)ccc21 | 3780
52 | CN(C)c1nc(N)nc(CSc2ccccn2)n1 | 19900 (active)
53 | COc1cccc(CN2CCC(C(=O)NC(c3ccc4c(c3)OCO4)c3ccccn3)CC2)c1 (stereo not drawn) | 3800
54 | Cc1sc(NC(=O)c2ccc3ncsc3c2)c(C(N)=O)c1C | 5240
55 | Cc1ccn(CC(=O)NC2CCCN(Cc3ccccc3F)C2)n1 (stereo not drawn) | 3870
56 | CCOC(=O)N1CCN(C(c2ccnc3ccccc23)c2nnnn2-c2c(C)cccc2C)CC1 (stereo not drawn) | 5760
57 | O=C(Nc1nnc(Cc2ccc(Cl)cc2)s1)c1ccncc1 | 5560
58 | O=C(CSc1nnc(-c2ccncc2)n1-c1ccc(Cl)cc1)Nc1ccc(C(=O)O)cc1 | 3940
59 | COc1ccc(-c2cc(NC=O)c3ncc(-c4ccccc4)n3c2)cc1OC | 4190
60 | CC(=O)c1cccc(NC(=O)c2cc(C)nn2-c2ccccc2)c1 | 3940
61 | O=C(c1ccc(F)cc1)N1CCC(C(=O)N2CCN(S(=O)(=O)c3ccccc3Br)CC2)CC1 | 6500
62 | Cc1cc(C)n2nc(C(=O)N3CCN(Cc4ccc5c(c4)OCO5)CC3)nc2n1 | 4210
63 | O=C(NC(=S)Nc1ccccc1N1CCCCC1)c1ccc(F)cc1 | 6710
64 | CC(=O)OC[C@@H]1CN(Cc2ccccc2)C[C@H](n2cnc3c(NCc4ccco4)ncnc32)O1 | 3590
65 | CCc1c(O)nc(SCC(=O)Nc2ccccc2)n(C(C)CC)c1=O (stereo not drawn) | 9640
66 | O=S1(=O)CC(N2CCN(Cc3ccccc3F)CC2)CN1Cc1cn(Cc2cccc(C(F)(F)F)c2)nn1 (stereo not drawn) | 4150
67 | O=C(CSc1nnc(Cn2cnc3ccccc32)o1)c1ccccc1 | 4020
68 | CC(Oc1ccc(Cl)cc1)C(=O)OCC(=O)Nc1ncc(Cl)cc1Cl (stereo not drawn) | 2090
69 | O=C(COc1ccc(S(=O)(=O)Nc2cccc(C(F)(F)F)c2)cc1)N1CCOCC1 | 4570
70 | CCn1c(CNc2ccc(OC)cc2)nnc1SCC(=O)c1ccc(OC)cc1 | 3090
71 | CCNC(=O)C1CCCN(C(=O)c2ccc(OC)cc2OC)CC1 (stereo not drawn) | 2850
72 | CS(=O)(=O)N1CCCCC1c1cc(C(=O)NCc2ccccc2)no1 (stereo not drawn) | 2870
73 | Cc1ccc(CN(Cc2cccnc2)C(=S)Nc2cc(Cl)ccc2C)cc1 | 4690
74 | COc1ccccc1C1C(C(N)=O)=C(C)Nc2nc(CCCO)nn21 (stereo not drawn) | 3450
75 | O=C(/C=C/NNC(=O)c1cccc(Br)c1)c1ccccc1 | 3590

Row | SMILES | fluorescence intensity
76 | CCOC(=O)c1c(-n2cnnn2)sc(C)c1C | 20300 (active)
77 | CCOC(=O)c1ccc(N2C(=O)CC(N3CCN(C(=O)c4ccccc4)CC3)C2=O)cc1 (stereo not drawn) | 2610
78 | CC(OC(=O)CNC(=O)c1ccco1)C(=O)Nc1ccc(Cl)cn1 (stereo not drawn) | 4920
79 | CCCCOc1ccc(C(=O)NCc2ccncc2)cc1 | 20300 (active)
80 | CCCCc1c(-c2ccc(Br)cc2)ncn1CCc1ccccc1OC | 5930
81 | Clc1ccccc1SCc1nc2ccccc2[nH]1 | 24700 (active)
82 | Cc1cc(Br)cn2c(Cc3ccccc3C(F)(F)F)c(C3CCCCC3)nc12 | 4420
83 | Cc1nc2nc(C)c(CCC(=O)N3CCC4(CC3)OCCO4)c(C)n2n1 | 8020
84 | CC(C)(C)OC(=O)N/N=C/c1ccc(C(=O)O)cc1 | 2640
85 | CCOc1ccc(NC(=O)CCS(=O)(=O)c2ccc3c(c2)CCCN3C(=O)CC)cc1 | 10500
86 | Cc1ccc(N(Cc2cc(=O)[nH]c3ccccc23)C(=O)CCl)cc1 | 3750
87 | CCOC(=O)Nc1ccc2c(c1)N(C(=O)CCCl)c1ccccc1[S@]2=O | 4240
88 | CSc1ncccc1C(=O)Nc1cccc(S(=O)(=O)N2CCOCC2)c1 | 4320
89 | COc1ccccc1C1=CC(=O)CCC1 | 3790
90 | CC(C)C(OC(=O)c1cccs1)C(=O)NC1CCCCC1 (stereo not drawn) | 9640
91 | CCC1(C)Cc2c(sc3nnn(CC(=O)Nc4ccc(Cl)cc4)c(=O)c23)CO1 (stereo not drawn) | 22700 (active)
92 | Cc1ccc(NC2CCCN(C(=O)CCc3cn[nH]c3)C2)cc1C (stereo not drawn) | 4290
93 | Cc1ccn2c(=O)nc(SCC(=O)NCc3ccc4c(c3)OCO4)nc2c1 | 5730
94 | CCOC(=O)[C@]12CCCC=C1N(Cc1ccc3c(c1)OCO3)C(=O)[C@H](CC(=O)NCc1cccs1)C2 | 4370
95 | CCN1CCN(CCCCOc2ccccc2F)CC1 | 9580
96 | COc1ccc(-n2c(SCC(=O)NCc3cccs3)nnc2-c2ccoc2C)cc1 | 3110
97 | Cc1cc(Cl)ccc1NNC(=O)c1snnc1C | 3890
98 | CN(C)/C=C/c1c(C#N)c(=O)ncn1Cc1ccccc1 | 22600 (active)
